Among the data in PubChem BioAssay (NCI) are growth values, retold here.

Some test systems named below: NCI-H23 lung; NCI-H226 lung; NCI-H322M lung; HOP-62 NSCLC; NCI-H460 lung; HOP-92 NSCLC; NCI-H522 lung; A549/ATCC NSCLC; 786-0 renal; COLO 205 colon; DU-145 prostate; K-562 leukemia; MALME-3M melanoma; MDA-MB-231 breast; RXF 393 renal; SF-268 CNS; SF-295 CNS; SF-539 CNS; UACC-257 melanoma; M14 melanoma.
Holding throughout (assay): NCI-60 one-dose screen, 48 h (100 = growth as untreated, 0 = no growth, -100 = all killed)
Holding throughout (settings): 10 µM unless noted

The structures appear in SMILES notation. This is part of a sample that, as a whole, favours compounds with a hit. Of some 83,000 tested, about 20% had one in any assay.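 Treatment: one concentration, 48 hours, 96-well format. Scoring: percent growth, with anything below 10 considered active.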 Unmarked numbers belong to inactive results. Activity calls are given as the source filed them.

Take `COc1ccc(-c2nn(-c3ccc(NC(=O)c4cc(C(F)(F)F)cc(C(F)(F)F)c4)cc3)cc2-c2ccncc2)cc1Cl`: the growth was 72.1% in the experiment on NCI-H23 lung; 91.1% in the experiment with NCI-H226 lung; 87.4% with NCI-H322M lung; 67% in the experiment on HOP-62 NSCLC; 57.7% with NCI-H460 lung; 48.7% with HOP-92 NSCLC. The growth was 71.2% in the experiment on NCI-H522 lung; 59.5% in the experiment with A549/ATCC NSCLC; 44.1% with 786-0 renal; 85.6% in the experiment on COLO 205 colon; 76.7% in the experiment with DU-145 prostate; 29% with K-562 leukemia. For the same molecule, the growth in the experiment with MALME-3M melanoma is 95.1%; in the experiment with MDA-MB-231 breast it was 49.3%; in the experiment with RXF 393 renal, -6.8% (active); with SF-268 CNS it was 68.7%; in the experiment with SF-295 CNS, 33.1%; in the experiment with SF-539 CNS it was 67.7%. Besides, the results for the growth in the experiment on UACC-257 melanoma and in the experiment with M14 melanoma were 78.8% and 40.1%, respectively.
Regarding `O=C(/C=C/c1ccccc1)Oc1ccc(/C=C/c2cc(OC(=O)/C=C/c3ccccc3)cc(OC(=O)/C=C/c3ccccc3)c2)cc1`, the growth with NCI-H23 lung was 102%; in the experiment on NCI-H226 lung, 91.4%; with NCI-H322M lung it was 90.6%; in the experiment on HOP-62 NSCLC, 82.9%; in the experiment with NCI-H460 lung, 100%; in the experiment on HOP-92 NSCLC, 95.8%. The growth is 77% with NCI-H522 lung; 83.9% with A549/ATCC NSCLC; 102% in the experiment on 786-0 renal; 97.4% in the experiment on COLO 205 colon; 104% in the experiment with DU-145 prostate; 94.8% with K-562 leukemia. Moreover, the growth was 91.2% with MALME-3M melanoma; 104% with MDA-MB-231 breast; 114% in the experiment on RXF 393 renal; 99.5% in the experiment with SF-268 CNS; 101% in the experiment on SF-295 CNS; 91.8% in the experiment with SF-539 CNS. For the same molecule, the figures for the growth with UACC-257 melanoma and in the experiment with M14 melanoma were 81.7% and 100%, respectively.
Take `COc1ccc(Cl)cc1NC(=O)c1cc2c([nH]1)-c1nc(NC(=O)C(C)(C)C)sc1CC2`: the growth was 57.8% with NCI-H23 lung; 57.7% with NCI-H226 lung; 75.5% in the experiment with NCI-H322M lung; 61.7% with HOP-62 NSCLC; 18.3% in the experiment on NCI-H460 lung; 51.4% in the experiment on HOP-92 NSCLC. The growth with NCI-H522 lung is 38%; in the experiment on A549/ATCC NSCLC, 60.6%; with 786-0 renal it was 93.2%; in the experiment with COLO 205 colon, 78.1%; in the experiment with DU-145 prostate, 59.9%; in the experiment on K-562 leukemia it was 10.6%. Further, the growth with MALME-3M melanoma was 74.1%; with MDA-MB-231 breast, 33.1%; with RXF 393 renal it was 99%; in the experiment with SF-268 CNS, 45.3%; with SF-295 CNS it was 84.2%; in the experiment on SF-539 CNS, -14.6% (active). Further, the growth was 94.4% in the experiment with UACC-257 melanoma and 71.7% in the experiment on M14 melanoma.
Take `O=C1COc2ccccc2C(=O)N1CCCCNc1ccccc1`: the growth with NCI-H23 lung was 98.9%; in the experiment with NCI-H226 lung, 91.7%; in the experiment with NCI-H322M lung it was 99.5%; with HOP-62 NSCLC, 73.5%; in the experiment with NCI-H460 lung, 98.7%; in the experiment with HOP-92 NSCLC, 64.8%. The growth with NCI-H522 lung is 68.9%; with A549/ATCC NSCLC, 64.9%; with 786-0 renal it was 70.8%; with COLO 205 colon, 101%; in the experiment on DU-145 prostate it was 96.3%; with K-562 leukemia, 68.5%. Further, the growth with MALME-3M melanoma is 102%; in the experiment on MDA-MB-231 breast it was 88.8%; in the experiment with RXF 393 renal it was 123%; with SF-268 CNS, 73.2%; with SF-295 CNS, 96.3%; in the experiment on SF-539 CNS, 63.2%. For the same molecule, the growth in the experiment with UACC-257 melanoma was 105%; with M14 melanoma, 99.1%.
For `CCCC(C)(C)COC(=O)c1cccc(N)c1`, the growth in the experiment with NCI-H23 lung is 103%; with NCI-H226 lung, 87.8%; in the experiment with NCI-H322M lung, 80.9%; with HOP-62 NSCLC, 92.5%; in the experiment with NCI-H460 lung, 108%; with HOP-92 NSCLC it was 85%. Also, the growth was 60.6% in the experiment on NCI-H522 lung; 89.7% in the experiment on A549/ATCC NSCLC; 93.6% in the experiment with 786-0 renal; 110% in the experiment with COLO 205 colon; 106% in the experiment with DU-145 prostate; 87% in the experiment with K-562 leukemia. For the same molecule, the growth in the experiment with MALME-3M melanoma is 92%; with MDA-MB-231 breast it was 106%; in the experiment with RXF 393 renal it was 123%; in the experiment on SF-268 CNS it was 97.7%; in the experiment on SF-295 CNS, 101%; in the experiment on SF-539 CNS it was 103%. The growth was 83.3% with UACC-257 melanoma and 99.4% in the experiment on M14 melanoma.
With `O=S(=O)(CCN1CCOCC1)Nc1cncc(-c2ccc3ncnc(Nc4ccc(F)c(Cl)c4)c3c2)c1`, the growth is 74.8% with NCI-H23 lung; 84.8% in the experiment on NCI-H226 lung; 33.8% with NCI-H322M lung; 40% with HOP-62 NSCLC; 98.6% with NCI-H460 lung; 13% in the experiment with HOP-92 NSCLC. In addition, the growth is 54.8% in the experiment on NCI-H522 lung; 77.2% in the experiment with A549/ATCC NSCLC; 58.9% in the experiment on 786-0 renal; 64.9% in the experiment with COLO 205 colon; 65.3% in the experiment with DU-145 prostate; 96.5% in the experiment on K-562 leukemia. In addition, the growth in the experiment with MALME-3M melanoma is 57.7%; in the experiment with MDA-MB-231 breast it was 67.9%; in the experiment with RXF 393 renal, 84.6%; in the experiment with SF-268 CNS it was 63.5%; with SF-295 CNS, 82.1%; with SF-539 CNS it was 75.1%. In addition, the growth was 87.6% in the experiment with UACC-257 melanoma and 73.3% with M14 melanoma.
In the case of `Cc1cc(O[C@@H]2O[C@@H](C)[C@H](O)[C@@H](O)[C@H]2O)c2c3c(c(O[C@@H]4O[C@@H](C)[C@H](O)[C@@H](O)[C@H]4O)cc2c1)C(=O)c1c(O)cccc1C3=O`, the growth in the experiment on NCI-H23 lung is 95.4%; in the experiment on NCI-H226 lung it was 52.1%; in the experiment on NCI-H322M lung, 95.4%; in the experiment on HOP-62 NSCLC it was 77.4%; with NCI-H460 lung it was 84.8%; in the experiment with HOP-92 NSCLC, 76.1%. Besides, the growth was 64.8% in the experiment on NCI-H522 lung; 76.8% in the experiment with A549/ATCC NSCLC; 24.4% in the experiment on 786-0 renal; 94.5% in the experiment on COLO 205 colon; 98% in the experiment on DU-145 prostate; 79.6% with K-562 leukemia. The growth in the experiment with MALME-3M melanoma was 107%; with MDA-MB-231 breast it was 86.3%; with RXF 393 renal, 29.6%; in the experiment on SF-268 CNS, 56.3%; in the experiment on SF-295 CNS, 79%; in the experiment with SF-539 CNS, 92.5%. Also, the growth in the experiment on UACC-257 melanoma was 87.2%; with M14 melanoma, 82.6%.
Regarding `CCN(CC)CCNc1ccc([N+](=O)[O-])c2sc3cc(Cl)ccc3c(=O)c12`, the growth is 63.5% in the experiment on NCI-H23 lung; 84.9% in the experiment with NCI-H226 lung; 53.9% in the experiment on NCI-H322M lung; 57.7% in the experiment on HOP-62 NSCLC; -17.8% (active) in the experiment on NCI-H460 lung; 47.5% in the experiment on HOP-92 NSCLC. Besides, the growth with NCI-H522 lung is 49.4%; in the experiment with A549/ATCC NSCLC, 52.9%; in the experiment with 786-0 renal, -80.3% (active); with COLO 205 colon it was 60.1%; in the experiment with DU-145 prostate, 50.2%; in the experiment with K-562 leukemia, 1.93% (active). The growth is -9.6% (active) in the experiment with MALME-3M melanoma; 22.6% in the experiment on MDA-MB-231 breast; -39.3% (active) in the experiment with RXF 393 renal; 52.4% in the experiment on SF-268 CNS; 43.9% in the experiment with SF-295 CNS; 34.5% in the experiment on SF-539 CNS. Besides, the figures for the growth in the experiment on UACC-257 melanoma and with M14 melanoma were 71.5% and 79.4%, respectively.
